# Assay outcomes from PubChem BioAssay.
# HT1080 IDH1KD tx: toxicity to HT-1080 IDH1 knockdown cells (counter line); HT-1080 IDH1 knockdown viability, ATP luminescence, 48 h; Potency, µM (highest dose often 46.1 µM), inactives show at the highest dose activity, negative = toxicity, hits mostly cytotoxic; 360,000 compounds, 2% hits;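 note: potency is the fitted concentration of half-maximal effect; 0% = DMSO wells and -100% = cell-free medium wells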
#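 CellTiter-Glo luminescence after 48 h compound exposure at 37 degrees C of IDH1-knockdown HT-1080 cells in 5% FBS RPMI. %Activity scaled between DMSO wells and cell-free media wells, with curves fitted and assigned curve classes.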
# DT40 TDP1 CPT: DT40-hTDP1 cell growth loss with CPT; chicken DT40 Tdp1-/-;hTDP1 cells + 20 nM CPT, ATP luminescence, 48 h; Potency, µM (series often up to 46.2 µM), for the others: at the top dose activity change, negative = growth inhibition, usual class: inhibitors; 420,000 compounds, 12% hits; AID 686979; note: potency is the fitted concentration of half-maximal effect; nearly all actives have a fitted effect of over 55% in size
#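 Cell growth measured by CellTiter-Glo luminescence after a minimum 48 h, 37 C compound exposure with 20 nM CPT in Tdp1-knockout DT40 cells stably expressing hTDP1, seeded 400/well; qHTS titration format.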
# 12-LOX inh: blocks human arachidonate 12S-lipoxygenase. purified 12hLO, xylenol orange hydroperoxide absorbance. Potency, µM (titrated, usually from 108 µM), for inactives: at the top dose activity change, negative = inhibition, hits mostly inhibitors. 580,000 compounds, 1.1% hits; note: potency is the fitted concentration of half-maximal effect
#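 Purified human 12hLO at 150 nM in 25 mM Hepes, 0.01% Triton X-100, pH 7.0, preincubated 15 min at room temperature with compound. Reaction started with 40 uM arachidonic acid, 30 min at room temperature. Hydroperoxide measured by Fe-xylenol orange, 573/405 nm absorbance ratio.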
# IL-1B inflam inh: inhibitors of inflammasome signaling (IL-1 beta secretion); THP-1 LPS/ATP IL-1B secretion, AlphaLISA, 16 h; hits give low values; activity change, % at 57.5 µM; 360,000 compounds, 4.7% hits; AID 743279; in the data active = activity change below about -50%; inconclusive = mostly about -30% to -49%
#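 THP-1 cells pretreated 1 hr with compounds (up to 57.5 uM final), then stimulated with LPS (250 ng/mL final) plus ATP (1.25 mM final); secreted IL-1B measured by AlphaLISA after 16 hr, decreased signal indicating inhibition.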
# HT1080NT lethal: kills 2HG-producing HT-1080-NT fibrosarcoma cells. HT-1080-NT fibrosarcoma viability, CellTiter-Glo ATP luminescence, 48 h. Potency, µM (top dose mostly 46.1 µM), without a hit: top-dose activity, negative = less viability, most hits filed as cytotoxic. 360,000 compounds, 1.6% hits. AID 686970;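 note: NT is the 2HG producing partner of a matched IDH1 knockdown line; potency is the fitted concentration of half-maximal effect; 0% = DMSO-treated cells and -100% = media-only wells without cells; nearly all actives have a fitted effect of over 55% in size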
#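 Luminescent CellTiter-Glo readout after 48 hours of compound exposure at 37 degrees C defined viability of HT-1080-NT cells. Activity was normalized to DMSO wells and cell-free media wells; concentration-response curves were fitted and assigned curve classes.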
# DT40 TDP1 no CPT: qHTS for Inhibitors of human tyrosyl-DNA phosphodiesterase 1 (TDP1): qHTS in cells in absence of CPT; Potency, µM (series often up to 46.2 µM), for the others: at the top dose activity change, negative = growth inhibition, hits mostly inhibitors; 420,000 compounds, 15% hits; DT40 Tdp1-/- hTDP1 cells, no CPT, ATP luminescence, 48 h; note: potency is the fitted concentration of half-maximal effect; nearly all actives have a fitted effect of over 55% in size
#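 Growth kinetics read by CellTiter-Glo luminescence after ≥48 hr at 37 °C. Cells: DT40 Tdp1-/- stably carrying human TDP1, 400 per well, compound exposure in the absence of CPT (DMSO vehicle).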
# * marks the source's active call; other numbers are inactive results; ? = inconclusive; . = not tested or not shown; [ ] = another dose, or the depositor's remark. The full list was thinned out, with hits kept by preference. Unless noted, calls come from the whole dose curve; as a rule, active = well fitted curve in the direction sought with a large enough effect; inconclusive = small, poorly fitted or top-dose-only effect, or another doubt; inactive = no such curve, though single readings can be large; an effect the other way counts as inactive or inconclusive. Unless noted, % is set by controls: 0 for no effect and ±100 for the full control effect.
SMILES,HT1080 IDH1KD tx,DT40 TDP1 CPT,12-LOX inh,IL-1B inflam inh,HT1080NT lethal,DT40 TDP1 no CPT
Cc1ccc(OCc2cc(C(=O)N(C)Cc3cc(C4CC4)n[nH]3)no2)cc1C,7.7%,?,-0.7%,2.6,-16.5%,23.1µM*
COc1ccc(C2SCCN2C(=S)Nc2cccc(Cl)c2)cc1 (stereo not drawn),-5.9%,?,-26.9%,-25.8,-16.0%,16.4µM*
CSC(C)C(=O)NC(CC(C)(C)C)c1ccc(F)cc1 (stereo not drawn),.,.,11.9%,.,.,.
Cc1ccc(S(=O)(=O)NCC(c2cccnc2)N2CCc3ccccc32)cc1 (stereo not drawn),1.3%,?,-9.3%,-0.8,-10.2%,?
CC(C)CCCC(C)NC(=O)c1cc(S(=O)(=O)N2CCCCC2)ccc1N1CCOCC1 (stereo not drawn),-11.3%,23.1µM*,-17.1%,-25.8,-8.4%[9.24 µM],13µM*
COc1ccc(N(Cc2ccccc2)C(=O)c2nc(S(C)(=O)=O)ncc2Cl)cc1,.,0.731µM*,4.0%,.,.,0.461µM*
CC1(C(=O)NS(=O)(=O)C2CC2)CCN(C(=O)c2cc3ccccc3s2)C1 (stereo not drawn),14.0%,-3.2%,-7.8%,-6.6,1.6%,23.4%
Cc1cccc(NC(=S)N(CCN2CCOCC2)Cc2ccccc2F)c1,-14.6%,?,3.4%,-12.6,0.7%,?
O=C(NCCc1ccc(Cl)cc1)c1ccc(Cn2c(=O)[nH]c3ccccc3c2=O)cc1,.,6.51µM*,-21.3%,.,.,3.66µM*
CC(O)CNc1nc(-c2ccsc2)nc2ccccc12 (stereo not drawn),.,.,-5.2%,.,.,.
COc1ccc(-n2cc(-c3ccc(Cl)cc3)[nH]c2=S)cc1,-10.2%,-9.7%,-27.7%,4.3,7.7%,2.1%
O=C(CSc1ccc2nnc(-c3ccc(Cl)cc3)n2n1)N1CCCc2ccccc21,15.3%,-65.8%,-13.7%,0.0,13.8%,23.1µM*
CCOc1ccc(N(Cc2ccccc2)C(=O)c2nc(SC)ncc2Cl)cc1,.,13µM*,?,.,.,6.51µM*
CC(C(=O)NC1C=CS(=O)(=O)C1)N1C(=O)/C(=C/c2ccc(Cl)cc2)SC1=S (stereo not drawn),-28.2%,?,39.8µM*,-58.9*,-12.0%,?
COC(=O)c1ccc(CN2CCC(Oc3ccc(C(=O)N4CCCCC4)cc3)CC2)cc1,0.3%,?,-7.2%,9.3,4.3%,?
COc1cc(CNCCCN2CCOCC2)c(Br)cc1OCC(=O)Nc1ccccc1C,-18.9%,?,4.2%,-54.6*,-25.4%,?
CC(=O)Oc1ccc(C(=O)Nc2ccccc2C(=O)Nc2cccc(C(=O)O)c2)cc1,13.0%,2.3%,15.6%,2.6,2.4%,-11.2%
c1ccc(-c2cc(-c3ccccc3)[o+]c(-c3ccccc3)c2)cc1,.,.,15.8µM*,.,.,.
O=C(O)c1ccc(N/N=C/c2ccc3c(c2)OCO3)cc1,23.1µM*,?,?,3.1,18.4µM*,?
C=CCSc1ncnc2c1oc1nc3c(cc12)COC(C)(C)C3,3.4%,-20.3%,172.4%,10.2,16.6%,18.4µM*
CC(C)N(C)CCOC(=O)/C=C/c1ccccc1,0.3%,-21.3%,0.8%,-3.7,2.5%,-8.1%
COc1ccccc1CNC(=O)c1ccc(-c2ccccc2)cc1,-0.2%,11.9%,-23.2%,0.3,-14.2%,-18.4%
